Assay results: PubChem BioAssay (NCI)
“And” between values parts separate entries of the source, which are not always exact repeats. Equal entries are not always repeated. Compounds without any hit were thinned out: in the full panel of roughly 79,000, 15% have a hit. Values without a mark were called inactive. The source made the active and inactive calls. Rule as the data show it: active = growth inhibition above about 70%; inactive = the rest.

Assay: NCI Yeast Anticancer Drug Screen. Data for the mlh1 rad18 strain (AID 175)
Conditions: S. cerevisiae mlh1 rad18 strain growth inhibition; at 50.0 µM; hits give high values
Method in brief: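 A repair-deficient yeast strain is exposed to test compound, and growth is scored relative to vehicle-treated controls.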

Question: For O=P1(N(CCCl)CCCl)Nc2cc3ccccc3cc2N1, which growth inhibition is on record?
Answer: -14.6%

Question: For CC(C)N1CC(COc2cccc3ccccc23)OP1(=O)N(CCCl)CCCl (stereo not given), which growth inhibition is on record?
Answer: 98.4% (active)

Question: For CC(=O)c1ccc([As](=O)(O)O)cc1, which growth inhibition is on record?
Answer: -30.8%

Question: Which growth inhibition does the source give for NC1=C(N2CC2)C(=O)C(N)=C(N2CC2)C1=O here?
Answer: -12.7%

Question: For Cc1cc(NN=O)nc(C)n1, which growth inhibition is on record?
Answer: 5.7%

Question: Which growth inhibition does the source give for O=[N+]([O-])O.[Sm] here?
Answer: -18.4%

Question: With COc1ccc(C(OCC2OC(n3ccc(NC(=O)c4ccccc4)nc3=O)CC2OP2(=S)SCCS2)(c2ccccc2)c2ccc(OC)cc2)cc1 (stereo not given) as the compound, how does the growth inhibition read?
Answer: 78.7% (active)

Question: Which growth inhibition does the source give for CC1=CC(=O)NP(=O)(Oc2ccc(C)cc2)N1 (stereo not given) here?
Answer: -4.4%

Question: Which growth inhibition does the source give for CC1CN1P1(N2CC2C)=NP(N2CC2C)(N2CC2C)=NP(N2CC2C)(N2CC2C)=N1 (stereo not given) here?
Answer: 5.5%

Question: Which growth inhibition does the source give for O=P1(C(Cl)Cl)OCCCO1 here?
Answer: -0.15%

Question: For C[CH2][Sn]1([CH2]C)[O]OC(c2ccccc2)[O]1 (stereo not given), which growth inhibition is on record?
Answer: 20.3%

Question: Which growth inhibition does the source give for COc1ccc2n[se]nc2c1 here?
Answer: 21%

Question: For CC1(C)CC(O)CC(C)(C)N1O, which growth inhibition is on record?
Answer: 16.4%

Question: With COP12(OC)NC(=O)OC1(C(F)(F)F)c1ccccc1O2 (stereo not given) as the compound, how does the growth inhibition read?
Answer: -39%

Question: For CCOP(=S)(OCC)OP(=O)(CC)CC, which growth inhibition is on record?
Answer: -2.55%

Question: With CN(C)/N=C(\CCN1CCCC1)CC(c1ccccc1)c1c(O)c2ccccc2oc1=O (stereo not given) as the compound, how does the growth inhibition read?
Answer: 50.3%

Question: Which growth inhibition does the source give for CC(CN1CCCCCC1)C(C#N)(c1ccccc1)c1ccccc1 (stereo not given) here?
Answer: 10.3%

Question: Which growth inhibition does the source give for COc1ccc(N2CC=C(c3ccccc3)OP2(=O)N2CC2)cc1 (stereo not given) here?
Answer: -7.7%

Question: For COc1cccc2c1C(=O)c1c(O)c3c(c(O)c1C2=O)CC(O)(C(=O)CO)CC3OC1CC(N2CCOCC2C#N)C(O)C(C)O1 (stereo not given), which growth inhibition is on record?
Answer: 89.8% (active)

Question: For CNC(P(=O)([O-])[O-])P(=O)([O-])[O-].N.N.[Pt+2], which growth inhibition is on record?
Answer: -15.7%

Question: With OC1C2CCCCN2C[C@@H](O)[C@H]1O (stereo not given in full) as the compound, how does the growth inhibition read?
Answer: -34%

Question: Which growth inhibition does the source give for [CH3][Sb]([CH3])([CH3])([O]C(=O)C(Cl)Cl)[O]C(=O)C(Cl)Cl here?
Answer: 2.9%

Question: Which growth inhibition does the source give for C[N+]1(C)CCN(c2ccccc2)CC1 here?
Answer: -5.35%

Question: With COC(=O)C1=CO[C@@H](C)[C@@H]2CN3CCc4c([nH]c5cc(OC)ccc45)[C@H]3C[C@H]12 as the compound, how does the growth inhibition read?
Answer: -41%

Question: For C=C1CCC2CC1C2(C)C (stereo not given), which growth inhibition is on record?
Answer: 21.4% and 2.7% and -10.2%

Question: Which growth inhibition does the source give for CCC(C)C1(CCc2ccccc2)C(=O)NC(=O)NC1=O (stereo not given) here?
Answer: -0.65%

Question: With Br[CH](Br)[Hg][c]1ccccc1 as the compound, how does the growth inhibition read?
Answer: 99.2% (active)

Question: For CC1C2Cc3ccc(O)cc3C1(C)CCN2C (stereo not given), which growth inhibition is on record?
Answer: 16.1%

Question: Which growth inhibition does the source give for CCOC(=O)C1C(=O)C(=O)N2CCc3c([nH]c4ccccc34)C12 (stereo not given) here?
Answer: 15.6%

Question: For CN(C)CCC(O)c1c[nH]c2ccccc12 (stereo not given), which growth inhibition is on record?
Answer: 1.15%

Question: Which growth inhibition does the source give for CCC1(c2ccccc2)C(=O)N(CCCl)C(=O)N(CCCl)C1=O here?
Answer: 17.4%

Question: With CC1(C)SC2C(NC(=O)Cc3ccccc3)C(=O)N2C1C(=O)O (stereo not given) (tested in a mixture with another compound) as the compound, how does the growth inhibition read?
Answer: -11.7%

Question: Which growth inhibition does the source give for COc1ccc(-c2c[se]c(=S)s2)cc1 here?
Answer: 11.3%

Question: Which growth inhibition does the source give for COc1cccc(C=C(C#N)C#N)c1 here?
Answer: 33.4%

Question: For COP(=O)(OC)OC1C(=O)NC(=O)NC1=O, which growth inhibition is on record?
Answer: 17.9%

Question: With Cc1cc(N(CCCl)CCCl)ccc1C1N(Cc2ccc(N(C)C)cc2)CCN1Cc1ccc(N(C)C)cc1 as the compound, how does the growth inhibition read?
Answer: 18.6%

Question: For O=C(NC1CCCCC1)c1c(O)[nH]c(=S)[nH]c1=O, which growth inhibition is on record?
Answer: -0.55%

Question: Which growth inhibition does the source give for O=C(NCCN1CCOCC1)c1ccc2cc(C(=O)N3CC(CCl)c4ccc([N+](=O)[O-])cc43)[nH]c2c1 (stereo not given) here?
Answer: 89.9% (active)

Question: Which growth inhibition does the source give for Cc1cc(Cc2cc(C)c(NC(=O)C(=O)C3C(=O)NC(=S)NC3=O)c(C(C)C)c2)cc(C(C)C)c1NC(=O)C(=O)C1C(=O)NC(=S)NC1=O here?
Answer: -11.7%

Question: With O=C(Cc1cccc([N+](=O)[O-])c1)Nc1cccc(S(=O)(=O)F)c1 as the compound, how does the growth inhibition read?
Answer: 23.9%
